Tests used:
Type in all cases: functional
Plasmodium falciparum [1] = assay: GSK_TCMDC: Inhibition of Plasmodium falciparum 3D7 in whole red blood cells, using parasite LDH activity as an index of growth. Test compounds present at 2uM
Plasmodium falciparum [2] = assay: GSK_TCMDC: Inhibition of Plasmodium falciparum Dd2 in whole red blood cells, using parasite LDH activity as an index of growth. Test compounds present at 2uM
HepG2 = assay: GSK_TCMDC: Percent inhibition of human HepG2 cell line. Test compounds present at 10uM.

SMILES | Inhibition (Plasmodium falciparum [1]) | Inhibition (Plasmodium falciparum [2]) | Inhibition (HepG2)
CCc1cc2c3c(N)nc(N)nc3ccc2n1C(C)CC (centres undefined) | 100% | 99% | 73%
CC(C)C[C@@H](/C=N/NC(N)=O)NC(=O)[C@H](CC(C)C)NC(=O)[C@H](CC(C)C)NC(=O)OCc1ccccc1 | 100% | 99% | 41%
COc1ccc(-c2cccc(NC(=O)c3ccc(C#N)cc3)c2)cc1CN1CCCN(C)CC1.O=C(O)C(F)(F)F | 100% | 89% | 22%
Oc1ccc(CCNc2nc(N/N=C/c3ccc(Cl)cc3)nc(N3CCNCC3)n2)cc1 | 100% | 68% | 14%
O=C(Nc1cc(Cl)ccc1-n1cncn1)C1(c2ccccc2)CC1 | 98% | 91% | 3%
CN1CCN(c2ccc(Nc3ncc(Cl)c(Nc4cccnc4C(N)=O)n3)cc2)CC1.Cl | 95% | 97% | 99%
CS(=O)(=O)c1ccc(Nc2ncc(-c3ccc(S(C)(=O)=O)cc3)c(OCC(F)(F)F)n2)cc1 | 97% | 98% | 0%
COC(=O)[C@@H](NC(=O)[C@@H](Nc1ccc(C#N)c2ccccc12)C(C)(C)C)c1ccc(O)cc1 | 100% | 74% | 0%
COc1ccc(CNCc2ccc(-c3cccc(-c4nc5cc(F)ccc5[nH]4)c3)cc2)cc1.O=C(O)C(F)(F)F | 100% | 94% | 33%
CC(C)(C)CNCC(C)(C)c1nc(-c2ccc(Cl)c(O)c2)c(-c2ccncc2)[nH]1.Cl | 100% | 98% | 42%
COc1ccc(-c2cccc(NC(=O)c3ccc(C#N)cc3)c2)cc1CN1CCN(C)CC1.O=C(O)C(F)(F)F | 93% | 2% | 24%
O=C(NOCCCCOc1ccc(Cl)c(Cl)c1)c1ccccc1 | 98% | 1% | 2%
COC(=O)c1c(NC(=O)c2cccc(C(F)(F)F)c2)sc2c1CCN(Cc1ccccc1)C2.Cl | 84% | 61% | 9%
CCOc1cc(C(=O)Nc2cccnc2)cc(Br)c1OCCC(C)C | 88% | 51% | 4%
COc1cc(SC)c(Br)cc1-c1nc2ccncc2[nH]1 | 91% | 9% | 5%
CC(CCCCC(=O)Nc1ccc(CC(C)NCCc2cccc(Cl)c2)cc1)NCCc1cccc(Cl)c1 (centres undefined) | 91% | 0% | 28%
OCC(c1ccccc1)n1c(COc2ccc(Cl)cc2)nc2c(OCCCN3CCCCC3)cccc21 (centres undefined) | 90% | 68% | 6%
CCc1n[nH]c(C(=O)Nc2cccc(N3CCCC3)c2)c1C | 81% | 52% | 15%
CO/N=C(\C)c1ccc2c(c1)CCN(CCC1CCC(NC(=O)/C=C/c3ccc(F)cc3)CC1)CC2.Cl (centres undefined) | 95% | 15% | 45%
CN(C)Cc1ccc2cc(NC(=O)c3ccc(-c4ccc(Cl)cc4)cc3)ccc2n1.O=C(O)C(F)(F)F | 86% | 30% | 60%

SMILES | Inhibition (Plasmodium falciparum [1]) | Inhibition (Plasmodium falciparum [2]) | Inhibition (HepG2)
CCN1CCN(CCCNc2c3ccccc3nc3ccccc23)CC1.Cl | 100% | 3% | 44%
CCOC(=O)c1ccc(NC(=O)N[C@@H](Cc2ccccc2)C(=O)NC2CCN(Cc3ccc(O)c(OC)c3)C2)cc1 (some centres undefined) | 88% | 0% | 0%
CCN(CC)CCN(Cc1ccc(-c2ccc(C(F)(F)F)cc2)cc1)C(=O)Cn1c(CCc2cccc(F)c2F)cc(=O)c(C)c1C.O=C(O)C(O)C(O)C(=O)O | 97% | 87% | 35%
COc1cc2nc(N3CCC(CNC(=O)c4ccc(-c5ccc(C(=O)N(C)C)cc5)c(OCCO)c4)CC3)nc(N)c2cc1OC | 96% | 18% | 10%
COc1c(C2CCN(CCCCNC(=O)c3cc(-c4ccc(Cl)cc4)oc3C)CC2)ccc2c1CCCC2 | 97% | 27% | 93%
NCc1cccc(-c2ccccc2CNC2CCN(Cc3ccccc3)CC2)c1.O=C(O)C(F)(F)F | 94% | 4% | 0%
Cc1nnsc1C(=O)Nc1ccc(-c2ccc(-c3nc4ccccc4[nH]3)s2)cc1 | 92% | 38% | 49%
CCCCCCCCCCN1C(=O)C2C(CCCCNC(C)=O)NC3(C(=O)N(Cc4ccc(C(C)(C)C)cc4)c4ccccc43)C2C1=O (centres undefined) | 86% | 65% | 3%
COC(=O)CCn1c(C2CCN(CC3CCC(NC(=O)/C=C/c4ccc(Cl)c(Cl)c4)CC3)CC2)nc2ccccc21 (centres undefined) | 94% | 10% | 14%
O=C(O)c1ccc2c(c1)N(C(=O)CNCc1ccc(F)cc1)CC(=O)N2CCCc1ccccc1 | 95% | 0% | 1%
O=C(C=Cc1ccc(Cl)c(Cl)c1)NCCCCCN1CCCC(CCCNS(=O)(=O)c2cccc(C(F)(F)F)c2)C1 (centres undefined) | 94% | 33% | 81%
Cl.Nc1ncc(-c2ccccc2)cc1-c1nc2cc(Cl)c(F)cc2[nH]1 | 100% | 91% | 37%
Cc1ccc(NC(=O)c2ccc(N3CCC(c4ccccc4C)CC3)nc2)cc1.O=C(O)C(F)(F)F | 83% | 72% | 49%
COc1ccc(CNCc2cccc(-c3ccc(-c4nc5ccccc5[nH]4)cc3)c2)cc1.O=C(O)C(F)(F)F | 100% | 60% | 22%
O=C(Nc1ccc2c(c1)CN(Cc1ccc(N3CCCC3)o1)CCC2)c1ccoc1.O=CO | 89% | 76% | 4%
CC(C)Cn1ncc2c3c(N)nc(N)nc3ccc21 | 94% | 73% | 63%
COc1nc(NCC(C)C)nc(Oc2ccc(=O)n(Cc3ccccc3)n2)n1 | 97% | 93% | 1%
CC(=O)NCCCCC1NC2(C(=O)N(Cc3ccc(C(C)(C)C)cc3)c3ccccc32)C2C(=O)N(C3CCCCC3)C(=O)C12 (centres undefined) | 91% | 71% | 0%
CC(C)CN(c1nc(C(=O)NNC(=O)[C@H](CC2CC2)NC(=O)c2cc3cc(OCCN(C)C)ccc3o2)cs1)C1CC1 | 87% | 97% | 0%
CC(=O)Nc1cc(C(=O)Nc2cccc(-c3csc(-c4nc5ccccc5[nH]4)c3)c2)ccc1C | 94% | 66% | 31%

SMILES | Inhibition (Plasmodium falciparum [1]) | Inhibition (Plasmodium falciparum [2]) | Inhibition (HepG2)
CN1CCN(CCCN(Cc2ccc(-c3ccc(CNCc4ccc5c(c4)OCO5)cc3)cc2)C(=O)CCC2CCCC2)CC1.O=C(O)C(F)(F)F | 99% | 85% | 55%
Cc1ccc(S(=O)(=O)N(CCCNCc2cccc(O)c2)c2ccccc2)cc1 | 95% | 94% | 6%
COc1ccc(C2C(C(=O)Nc3ccccc3)=C(C)Nc3c(C(=O)Nc4ccccc4)cnn32)cc1 (centres undefined) | 85% | 66% | 13%
CCN1CCC(N(Cc2ccc(-c3ccc(C(F)(F)F)s3)cc2)C(=O)Cn2c(CCc3cccc(F)c3F)nc(=O)c3ccccc32)CC1.O=C(O)C(O)C(O)C(=O)O | 93% | 95% | 47%
COc1c(C=NNc2nc(=Nc3ccccc3)[nH]c(=Nc3ccccc3)[nH]2)ccc(Br)c1O | 98% | 37% | 63%
O=S(=O)(c1cc2ccccc2s1)N(CCC(O)(C(F)(F)F)C(F)(F)F)Cc1cccc(O)c1 | 100% | 99% | 0%
CCN1CCC(N(Cc2ccc(-c3ccc(C(F)(F)F)cc3)cc2)C(=O)Cn2c(CCc3cccc(F)c3F)cc(=O)c3ccc(OCc4ccccc4)cc32)CC1.O=C(O)C(O)C(O)C(=O)O | 100% | 86% | 60%
O=c1[nH]c2c(cc1CNC1CCCCC1)c(-c1cccc(F)c1)nn2-c1ccccc1 | 95% | 89% | 6%
Br.COc1ccc(OCCCCON2C(=N)N=C(N)NC2(C)C)cc1 | 92% | 95% | 54%
CC(=O)Nc1ccc(OCCCCN(Cc2ccccc2C(F)(F)F)c2ccc(C(F)(F)F)c(C#N)c2)c(Cl)c1 | 96% | 96% | 14%
COc1cccc(NC(=O)NC2CCN(CCCCCNC(=O)/C=C/c3ccc(Cl)c(Cl)c3)CC2)c1 | 100% | 8% | 14%
CCCCc1cc(NCc2ccncc2)nc(Nc2ccccc2)n1 | 96% | 4% | 0%
CCCC(=O)c1cnc2c(Oc3cc(Cl)ncn3)cccc2c1Nc1ccccc1C | 99% | 85% | 6%
O=C(Nc1cccc(-c2ccc(-c3nc4cc(F)ccc4[nH]3)cc2)c1)c1cccnc1 | 100% | 92% | 27%
COc1ccc(Oc2ccc(-c3c(C)[nH]c(C)c(Cl)c3=O)cc2)cc1 | 97% | 97% | 0%
Cl.N#Cc1ccc(-c2ccc3nc(N4CCCN(C5CCC5)CC4)ccc3c2)cc1 | 96% | 14% | 36%
CCc1cn2c3c(cc(C(=O)N[C@@H](Cc4cccc(Cl)c4)[C@H](O)CNC4CCOCC4)cc13)N(C)S(=O)(=O)CC2.O=CO | 98% | 98% | 2%
Cl.Oc1cc(-c2nc(C3(CNCc4ccc(Cl)cc4)CCCCC3)[nH]c2-c2ccncc2)ccc1Cl | 100% | 99% | 35%

From ChEMBL document CHEMBL1157539, “Thousands of chemical starting points for antimalarial lead identification” (Nature, 2010)
